Assay results: publication PMC11006913
Numbering of substitutions follows the chain as printed.

Key:
Test in all cases: PBM; 200 nM protein, PBS
Settings in all cases: dsDNA, one strand shown
HOXB9 [1] = molecular target: HOXB9 (Homo sapiens, UniProt P17482 171-250, T197M)
HOXC9 [2] = molecular target: HOXC9 (Homo sapiens, UniProt P31274 178-260, K195R)
HOXC10 [3] = molecular target: HOXC10 (Homo sapiens, UniProt Q9NYD6 254-340)
HOXB9 [4] = molecular target: HOXB9 (Homo sapiens, UniProt P17482 171-250)
HOXC9 [5] = molecular target: HOXC9 (Homo sapiens, UniProt P31274 178-260)
HOXC9 [6] = molecular target: HOXC9 (Homo sapiens, UniProt P31274 178-260, R193K)
HOXC10 [7] = molecular target: HOXC10 (Homo sapiens, UniProt Q9NYD6 254-340, K271E)
HOXB9 [8] = molecular target: HOXB9 (Homo sapiens, UniProt P17482 171-250, R186Q)
HOXC9 [9] = molecular target: HOXC9 (Homo sapiens, UniProt P31274 178-260, R222W)
HOXD13 [10] = molecular target: HOXD13 (Homo sapiens, UniProt P35453 263-343)
HOXD13 [11] = molecular target: HOXD13 (Homo sapiens, UniProt P35453 263-343, T313A)
PAX4 [12] = molecular target: T1, PAX4 (Homo sapiens, UniProt O43316 9-242, R200K)
T1 sequence: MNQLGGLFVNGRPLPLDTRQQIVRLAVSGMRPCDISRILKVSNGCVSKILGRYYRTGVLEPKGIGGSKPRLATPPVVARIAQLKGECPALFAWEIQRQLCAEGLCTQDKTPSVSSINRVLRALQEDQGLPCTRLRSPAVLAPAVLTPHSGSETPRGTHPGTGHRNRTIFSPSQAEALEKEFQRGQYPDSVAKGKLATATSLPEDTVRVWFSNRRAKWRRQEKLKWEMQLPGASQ

PAX4 [13] = molecular target: T2, PAX4 (Homo sapiens, UniProt O43316 9-242, F177Y)
T2 sequence: T1 sequence with F169Y, K192R

ALX3 [14] = molecular target: ALX3 (Homo sapiens, UniProt O95076 139-225, N203Q)
ALX3 [15] = molecular target: ALX3 (Homo sapiens, UniProt O95076 139-225)
ALX3 [16] = molecular target: ALX3 (Homo sapiens, UniProt O95076 139-225, L168Q)
ALX3 [17] = molecular target: ALX3 (Homo sapiens, UniProt O95076 139-225, L168V)
ALX3 [18] = molecular target: ALX3 (Homo sapiens, UniProt O95076 139-225, N203S)
Sequence of ALX3 (Homo sapiens, UniProt O95076 139-225, N203S) (O95076 139-225 N203S): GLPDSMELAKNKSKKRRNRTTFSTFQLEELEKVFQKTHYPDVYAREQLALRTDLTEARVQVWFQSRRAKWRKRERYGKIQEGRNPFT

Sequence of HOXB9 (Homo sapiens, UniProt P17482 171-250) (P17482 171-250): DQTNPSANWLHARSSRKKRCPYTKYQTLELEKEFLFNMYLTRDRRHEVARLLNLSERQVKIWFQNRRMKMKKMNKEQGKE
Sequence of HOXC10 (Homo sapiens, UniProt Q9NYD6 254-340) (Q9NYD6 254-340): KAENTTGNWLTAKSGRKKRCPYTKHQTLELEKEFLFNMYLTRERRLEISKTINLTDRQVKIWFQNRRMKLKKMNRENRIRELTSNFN
Sequence of HOXD13 (Homo sapiens, UniProt P35453 263-343) (P35453 263-343): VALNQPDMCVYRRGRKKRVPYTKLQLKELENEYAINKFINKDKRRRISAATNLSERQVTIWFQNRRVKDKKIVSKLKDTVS
Sequence of HOXC9 (Homo sapiens, UniProt P31274 178-260, R193K) (P31274 178-260 R193K): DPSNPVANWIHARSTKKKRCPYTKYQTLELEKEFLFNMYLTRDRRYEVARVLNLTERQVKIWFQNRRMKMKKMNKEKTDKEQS
Sequence of HOXB9 (Homo sapiens, UniProt P17482 171-250, R186Q) (P17482 171-250 R186Q): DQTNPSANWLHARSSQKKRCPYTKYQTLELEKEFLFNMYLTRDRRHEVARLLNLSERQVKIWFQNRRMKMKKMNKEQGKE
Sequence of HOXD13 (Homo sapiens, UniProt P35453 263-343, T313A) (P35453 263-343 T313A): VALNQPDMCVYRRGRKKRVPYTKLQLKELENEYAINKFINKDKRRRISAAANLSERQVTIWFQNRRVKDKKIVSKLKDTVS
Sequence of HOXC9 (Homo sapiens, UniProt P31274 178-260, R222W) (P31274 178-260 R222W): as the sequence (P31274 178-260 R193K) above, with K16R, R45W counted along it
Sequence of HOXC9 (Homo sapiens, UniProt P31274 178-260) (P31274 178-260): as the sequence (P31274 178-260 R193K) above, with K16R counted along it
Sequence of HOXC9 (Homo sapiens, UniProt P31274 178-260, K195R) (P31274 178-260 K195R): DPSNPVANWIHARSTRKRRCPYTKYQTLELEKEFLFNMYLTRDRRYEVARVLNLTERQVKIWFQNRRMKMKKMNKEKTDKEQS
Sequence of HOXB9 (Homo sapiens, UniProt P17482 171-250, T197M) (P17482 171-250 T197M): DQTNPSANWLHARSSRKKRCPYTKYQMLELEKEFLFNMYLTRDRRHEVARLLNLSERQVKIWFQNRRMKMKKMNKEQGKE
Sequence of HOXC10 (Homo sapiens, UniProt Q9NYD6 254-340, K271E) (Q9NYD6 254-340 K271E): as the sequence (Q9NYD6 254-340) above, with K18E counted along it
Sequence of ALX3 (Homo sapiens, UniProt O95076 139-225) (O95076 139-225): as the sequence (O95076 139-225 N203S) above, with S65N counted along it
Sequence of ALX3 (Homo sapiens, UniProt O95076 139-225, L168V) (O95076 139-225 L168V): as the sequence (O95076 139-225 N203S) above, with L30V, S65N counted along it
Sequence of ALX3 (Homo sapiens, UniProt O95076 139-225, N203Q) (O95076 139-225 N203Q): as the sequence (O95076 139-225 N203S) above, with S65Q counted along it
Sequence of ALX3 (Homo sapiens, UniProt O95076 139-225, L168Q) (O95076 139-225 L168Q): as the sequence (O95076 139-225 N203S) above, with L30Q, S65N counted along it

ACATTAAT
binding signal (HOXB9 [1]): 10.1 upbm affinity estimate (log intensity, higher = more binding, comparable within an allelic series) | binding signal (HOXC9 [2]): 12.7 upbm affinity estimate (log intensity, higher = more binding, comparable within an allelic series) | binding signal (HOXC10 [3]): 12.2 upbm affinity estimate (log intensity, higher = more binding, comparable within an allelic series) | binding signal (HOXB9 [4]): 11.9 upbm affinity estimate (log intensity, higher = more binding, comparable within an allelic series) | binding signal (HOXC9 [5]): 12.7 upbm affinity estimate (log intensity, higher = more binding, comparable within an allelic series) | binding signal (HOXC9 [6]): 12.7 upbm affinity estimate (log intensity, higher = more binding, comparable within an allelic series) | binding signal (HOXC10 [7]): 12 upbm affinity estimate (log intensity, higher = more binding, comparable within an allelic series) | binding signal (HOXB9 [8]): 11.7 upbm affinity estimate (log intensity, higher = more binding, comparable within an allelic series) | binding signal (HOXC9 [9]): 11 upbm affinity estimate (log intensity, higher = more binding, comparable within an allelic series)

CGCCGCCG
binding signal (HOXC10 [3]): 10 upbm affinity estimate (log intensity, higher = more binding, comparable within an allelic series) | binding signal (HOXD13 [10]): 9.39 upbm affinity estimate (log intensity, higher = more binding, comparable within an allelic series) | binding signal (HOXC10 [7]): 10 upbm affinity estimate (log intensity, higher = more binding, comparable within an allelic series) | binding signal (HOXD13 [11]): 9.5 upbm affinity estimate (log intensity, higher = more binding, comparable within an allelic series)

GACCAGGC
binding signal (HOXB9 [1]): 8.29 upbm affinity estimate (log intensity, higher = more binding, comparable within an allelic series) | binding signal (PAX4 [12]): 9.22 upbm affinity estimate (log intensity, higher = more binding, comparable within an allelic series) | binding signal (HOXB9 [4]): 8.23 upbm affinity estimate (log intensity, higher = more binding, comparable within an allelic series) | binding signal (PAX4 [13]): 9.29 upbm affinity estimate (log intensity, higher = more binding, comparable within an allelic series) | binding signal (HOXB9 [8]): 8.26 upbm affinity estimate (log intensity, higher = more binding, comparable within an allelic series)

CCCATTAA
binding signal (HOXB9 [1]): 10.1 upbm affinity estimate (log intensity, higher = more binding, comparable within an allelic series) | binding signal (HOXC9 [2]): 12.9 upbm affinity estimate (log intensity, higher = more binding, comparable within an allelic series) | binding signal (HOXC10 [3]): 12.2 upbm affinity estimate (log intensity, higher = more binding, comparable within an allelic series) | binding signal (HOXB9 [4]): 12.2 upbm affinity estimate (log intensity, higher = more binding, comparable within an allelic series) | binding signal (HOXC9 [5]): 12.9 upbm affinity estimate (log intensity, higher = more binding, comparable within an allelic series) | binding signal (HOXC9 [6]): 12.9 upbm affinity estimate (log intensity, higher = more binding, comparable within an allelic series) | binding signal (HOXD13 [10]): 11.8 upbm affinity estimate (log intensity, higher = more binding, comparable within an allelic series) | binding signal (HOXC10 [7]): 12.2 upbm affinity estimate (log intensity, higher = more binding, comparable within an allelic series) | binding signal (HOXD13 [11]): 11.5 upbm affinity estimate (log intensity, higher = more binding, comparable within an allelic series) | binding signal (HOXB9 [8]): 12 upbm affinity estimate (log intensity, higher = more binding, comparable within an allelic series) | binding signal (HOXC9 [9]): 10.9 upbm affinity estimate (log intensity, higher = more binding, comparable within an allelic series)

CCCCCTCG
binding signal (HOXB9 [1]): 8.45 upbm affinity estimate (log intensity, higher = more binding, comparable within an allelic series) | binding signal (HOXB9 [4]): 8.63 upbm affinity estimate (log intensity, higher = more binding, comparable within an allelic series) | binding signal (HOXB9 [8]): 8.59 upbm affinity estimate (log intensity, higher = more binding, comparable within an allelic series)

GCCGCTCC
binding signal (HOXD13 [10]): 9.56 upbm affinity estimate (log intensity, higher = more binding, comparable within an allelic series) | binding signal (HOXD13 [11]): 9.61 upbm affinity estimate (log intensity, higher = more binding, comparable within an allelic series)

TCATTAAA
binding signal (HOXB9 [1]): 10.2 upbm affinity estimate (log intensity, higher = more binding, comparable within an allelic series) | binding signal (HOXC9 [2]): 13 upbm affinity estimate (log intensity, higher = more binding, comparable within an allelic series) | binding signal (HOXC10 [3]): 12.6 upbm affinity estimate (log intensity, higher = more binding, comparable within an allelic series) | binding signal (HOXB9 [4]): 12.2 upbm affinity estimate (log intensity, higher = more binding, comparable within an allelic series) | binding signal (HOXC9 [5]): 12.9 upbm affinity estimate (log intensity, higher = more binding, comparable within an allelic series) | binding signal (HOXC9 [6]): 12.9 upbm affinity estimate (log intensity, higher = more binding, comparable within an allelic series) | binding signal (HOXD13 [10]): 11.9 upbm affinity estimate (log intensity, higher = more binding, comparable within an allelic series) | binding signal (HOXC10 [7]): 12.4 upbm affinity estimate (log intensity, higher = more binding, comparable within an allelic series) | binding signal (HOXD13 [11]): 11.7 upbm affinity estimate (log intensity, higher = more binding, comparable within an allelic series) | binding signal (HOXB9 [8]): 12 upbm affinity estimate (log intensity, higher = more binding, comparable within an allelic series) | binding signal (HOXC9 [9]): 11.2 upbm affinity estimate (log intensity, higher = more binding, comparable within an allelic series)

GGAGCTCC
binding signal (HOXB9 [1]): 8.62 upbm affinity estimate (log intensity, higher = more binding, comparable within an allelic series) | binding signal (HOXB9 [4]): 8.6 upbm affinity estimate (log intensity, higher = more binding, comparable within an allelic series) | binding signal (ALX3 [14]): 7.68 upbm affinity estimate (log intensity, higher = more binding, comparable within an allelic series) | binding signal (ALX3 [15]): 7.41 upbm affinity estimate (log intensity, higher = more binding, comparable within an allelic series) | binding signal (ALX3 [16]): 7.7 upbm affinity estimate (log intensity, higher = more binding, comparable within an allelic series) | binding signal (HOXB9 [8]): 8.62 upbm affinity estimate (log intensity, higher = more binding, comparable within an allelic series) | binding signal (ALX3 [17]): 7.63 upbm affinity estimate (log intensity, higher = more binding, comparable within an allelic series) | binding signal (ALX3 [18]): 7.63 upbm affinity estimate (log intensity, higher = more binding, comparable within an allelic series)

GTTAATGA
binding signal (HOXC10 [7]): 11.9 upbm affinity estimate (log intensity, higher = more binding, comparable within an allelic series)

ATCATTAA
binding signal (HOXB9 [1]): 10.3 upbm affinity estimate (log intensity, higher = more binding, comparable within an allelic series) | binding signal (HOXC9 [2]): 12.8 upbm affinity estimate (log intensity, higher = more binding, comparable within an allelic series) | binding signal (HOXC10 [3]): 12.4 upbm affinity estimate (log intensity, higher = more binding, comparable within an allelic series) | binding signal (HOXB9 [4]): 12.1 upbm affinity estimate (log intensity, higher = more binding, comparable within an allelic series) | binding signal (HOXC9 [5]): 12.8 upbm affinity estimate (log intensity, higher = more binding, comparable within an allelic series) | binding signal (HOXC9 [6]): 12.8 upbm affinity estimate (log intensity, higher = more binding, comparable within an allelic series) | binding signal (HOXD13 [10]): 11.8 upbm affinity estimate (log intensity, higher = more binding, comparable within an allelic series) | binding signal (HOXC10 [7]): 12.3 upbm affinity estimate (log intensity, higher = more binding, comparable within an allelic series) | binding signal (HOXD13 [11]): 11.7 upbm affinity estimate (log intensity, higher = more binding, comparable within an allelic series) | binding signal (HOXB9 [8]): 11.8 upbm affinity estimate (log intensity, higher = more binding, comparable within an allelic series) | binding signal (HOXC9 [9]): 11.1 upbm affinity estimate (log intensity, higher = more binding, comparable within an allelic series)

ATTTGAAC
binding signal (HOXC9 [2]): 10.9 upbm affinity estimate (log intensity, higher = more binding, comparable within an allelic series) | binding signal (HOXC9 [5]): 10.8 upbm affinity estimate (log intensity, higher = more binding, comparable within an allelic series) | binding signal (HOXC9 [6]): 11 upbm affinity estimate (log intensity, higher = more binding, comparable within an allelic series)
